# Assay outcomes from PubChem.
# Most compounds without a hit are left out; they make up all but 3.5% or so of the library.
# Tb PYK inh: qHTS of Trypanosoma Brucei Inhibitors | TbPYK enzyme, Kinase-Glo Plus ATP luminescence, 45 min | Potency, µM (series often up to 76.8 µM), most hits filed as inhibitors | AID 624173, 2012 | 410,000 tested, 0.12% active; also: nearly all actives have a fitted effect of over 50% in size
#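 Assay buffer: 50 mM TEA pH 7.2, 100 mM KCl, 10 mM MgCl2, 0.05% BSA, 0.01% Tween-20. Pyruvate kinase from T. brucei plus substrate met compound, then ADP (130 uM final). Luminescence was read post 45 min RT.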
# LmPK inh: qHTS Assay for Inhibitors of Leishmania Mexicana Pyruvate Kinase (LmPK). AID 1721, 2009. 290,000 tested, 0.37% active. purified LmPK, Kinase-Glo ATP luminescence, 1 h. Potency, µM (top dose mostly 57.5 µM), hits mostly inhibitors
#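 Purified LmPK (0.1 nM) with 0.5 mM PEP and 0.1 mM ADP in imidazole buffer pH 7.2 with MgCl2/KCl, 1 h at room temperature. ATP formed was read by luciferase luminescence and normalized to no-enzyme and uninhibited controls.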
# RE007 growth inh: qHTS Assay for Inhibitors of the HIV-1 protein Vpr; S. pombe RE007 Vpr strain, BacTiter-Glo ATP luminescence, 24 h; Potency, µM (highest dose often 92.2 µM), actives largely listed as inhibitors; 360,000 tested, 0.21% active; active = well fitted falling curve with a large enough effect; inconclusive = small, poorly fitted or top-dose-only effect; inactive = no such curve, though single readings can be large or run the other way; also: nearly all actives have a fitted effect of over 50% in size
#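 Fission yeast RE007 carrying one integrated HIV-1 vpr copy, seeded at OD 0.01 in PMG+AL medium with 23 nL pinned compound. Grown 24 h at 30 degrees; viability read by BacTiter-Glo luminescence after 5 min.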
# NS1 inh: qHTS Assay for Inhibitors of Influenza NS1 Protein Function. Potency, µM (titrated, usually from 46.1 µM). 270,000 tested, 0.4% active; calls by dose curve; also: actives are rising curves; nearly all actives have a fitted effect of over 50% in size
#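 In this qHTS, NS1 from influenza A is expressed in budding yeast, where it slows growth. Cells are switched from glucose to 2% galactose medium (pH 6.0, -URA), treated with compound, and growth recovery is read at OD600.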
# Sm TGR inh: qHTS Assay for the Inhibitors of Schistosoma Mansoni Peroxiredoxins; Schistosoma mansoni thioredoxin glutathione reductase (TGR), Q962Y6; purified TGR, DTNB reduction, TNB absorbance 405 nm; Potency, µM (titrated, usually from 114 µM), usual class: inhibitors; 360,000 tested, 3% active; AID 485364, 2010; also: nearly all actives have a fitted effect of over 60% in size
#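 TGR 20 nM + NADPH 100 uM (dispensed conc.), cpd preinc 15 min RT; start with NADPH (500 uM addition) then DTNB (15 mM addition). Kinetic TNB absorbance, 405 nm filter. Four-parameter Hill fit across titration.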
# Giardia FBPA inh: qHTS Assay for Inhibitors of Fructose-1,6-bisphosphate Aldolase from Giardia Lamblia. A8B2U2. purified Giardia FBPA. Potency, µM (doses to about 59.6 µM), most hits filed as inhibitors. 290,000 tested, 0.71% active. AID 2451, 2010; also: nearly all actives have a fitted effect of over 55% in size
# Target sequence (A8B2U2 whole entry, looked up): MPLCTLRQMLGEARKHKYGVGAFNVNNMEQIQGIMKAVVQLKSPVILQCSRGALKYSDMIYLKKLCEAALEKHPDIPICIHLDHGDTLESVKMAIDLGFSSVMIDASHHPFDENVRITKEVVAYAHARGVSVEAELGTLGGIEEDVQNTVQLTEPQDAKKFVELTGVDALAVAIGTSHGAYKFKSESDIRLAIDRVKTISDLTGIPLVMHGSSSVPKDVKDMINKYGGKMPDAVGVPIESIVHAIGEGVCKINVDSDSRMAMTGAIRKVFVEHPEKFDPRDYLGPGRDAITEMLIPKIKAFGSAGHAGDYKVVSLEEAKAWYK
#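 40 nM FBPA preincubated 10 min at RT with compound (up to 57.5 uM final), then substrate plus GAPDH/TPI/NAD/arsenate coupling and diaphorase/resazurin added. Fluorescence read after 20 min at RT, 525/598 nm.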
# LmPK inh confirm: Confirmation Assay for Inhibitors of Leishmania Mexicana Pyruvate Kinase (LmPK); shares compounds with LmPK inh; purified LmPK, Kinase-Glo ATP luminescence, 1 h; Potency, µM (series often up to 57.5 µM), actives largely listed as inhibitors; 150 tested, 40% active; AID 2559, 2010;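 active = compounds giving a full or partial concentration-response curve, as inhibitors or activators; inconclusive = weak, top-dose-only or unclear curve responses; inactive = no response at any tested dose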
# Hits are given with their value; i = inactive; ? = inconclusive; nt = not tested or not shown; [ ] = remark or other dose. Unless noted, calls follow the shape of the dose curve; as a rule, active = well fitted curve in the direction sought with a large enough effect; inconclusive = small, poorly fitted or top-dose-only effect, or another doubt; inactive = no such curve, though single readings can be large; an effect the other way counts as inactive or inconclusive.
SMILES,Tb PYK inh,LmPK inh,RE007 growth inh,NS1 inh,Sm TGR inh,Giardia FBPA inh,LmPK inh confirm
Cc1nc2cc(-c3ccccc3)sc2c(=O)n1N,10µM,2.24µM,?,nt,i,i,4.61µM
c1c2c(cc3sc(N4CCCCC4)nc13)OCO2,?,7.08µM,44.7µM,i,i,i,18.3µM
C=C(C)[C@H]1CC=C(C)/C(=N/NC(=O)CNc2ccccc2OC)C1,i,i,i,i,i,i,i
CN(Cc1ccon1)Cc1cn(C)nc1-c1ccc2c(c1)OCCO2,i,i,i,i,i,i,i
O=S(=O)(Nc1ccc(O)c(NS(=O)(=O)c2ccccc2)c1)c1ccccc1,i,0.447µM,i,i,i,nt,i
O=[N+]([O-])c1cc2oc3c(c2c(C=NCc2ccccc2)c1O)CCCC3,?,1µM,?,i,i,?,0.819µM
CC(=O)N1CN(CCCn2ccnc2)Cc2c1sc1c2CCCC1,i,i,i,i,i,i,nt
Cc1ccccc1-c1nc(-c2cccnc2)no1,i,i,i,i,i,i,nt
COc1ccc(C(=O)N=c2nc3ccccn3s2)cc1,i,?,?,i,i,i,16.3µM
COc1ccc(-c2nc(-c3ccccn3)no2)cc1,?,1.58µM,?,i,i,i,6.51µM
Cc1ccccc1-c1nc(-c2ccccn2)no1,?,2.51µM,?,i,i,i,11.6µM
CCc1nnc(NC(=O)c2ccc(Cl)nc2)s1,i,i,i,nt,i,?,nt
S=C(NCCc1ccccc1)Nc1ccc(Cl)cc1Cl,i,i,?,i,i,i,nt
COc1ccc(-c2cc3nc(C)n(N)c(=O)c3s2)cc1,?,2µM,11.2µM,i,i,i,2.91µM
CCOc1ccc2nc(SC3CC(=O)N(c4ccccc4)C3=O)sc2c1 (stereo not drawn),i,i,i,i,?,i,nt
CC(=O)OC(C#CCN1CCOCC1)c1ccccc1 (stereo not drawn),nt,i,i[3.69 µM],i,i,i,nt
COc1cc(OC)c(OC)cc1C=O,i,nt,i,nt,nt,i,nt
Oc1cccc(-c2nc3ccccc3s2)c1,?,i,?,i,i,i,nt
Cc1cc(CN(C)Cc2cn(C)nc2-c2ccc(Oc3ccccc3)cc2)on1,i,i,i,i,i,i,i
COc1cc(NC(=O)CCn2nc(C)c(S(=O)(=O)N3CCCCC3)c2C)cc(OC)c1OC,i,nt,nt,nt,i,nt,nt
Oc1ccc(O)c2c1C1c3ccccc3C2c2ccccc21,nt,2.24µM,nt,i,5.01µM,i,i
COc1ccccc1CCNC(=O)c1ccc(NC(=O)N2CC(C)Sc3ccccc32)cc1 (stereo not drawn),i,nt,nt,nt,i,nt,nt
O=C1c2ccccc2C(=O)c2c(O)ccc(O)c21,nt,nt,nt,nt,nt,i,nt
CC(=O)OCC1OC(Oc2cc(OC(C)=O)c3c(=O)cc(-c4ccc(OC(C)=O)c(OC(C)=O)c4)oc3c2)C(OC(C)=O)C(OC(C)=O)C1OC(C)=O (stereo not drawn),nt,nt,nt,nt,nt,i,nt
O=C(/C=C/Nc1ccc(Oc2ccccc2)cc1)c1ccco1,?,7.94µM,i,i,i,i,20.6µM
CC(C)CN=Cc1c(O)c([N+](=O)[O-])cc2oc3c(c12)CCCC3,i,10µM,?,i,i,?,?
Cc1ccc(Cn2cccc(NC(=O)NC3CCCCC3)c2=O)cc1,i,i,i,i,i,i,i
COc1ccc(C(=O)NC(=S)NCc2cccnc2)cc1Br,i,i,i,i,i,i,nt
CN(C)S(=O)(=O)c1cccc(NC(=S)NC(=O)c2ccco2)c1,i,nt,i,nt,?,nt,nt
COc1cc(C(=O)NC(=S)Nc2ccc3[nH]c(=O)[nH]c3c2)cc(OC)c1OC,i,i,i,i,i,i,nt
